An excerpt weighted towards active compounds, which were near 2% of everything screened.
ADAM17 inh: inhibitors of human ADAM17; inhibition, % at 6.95 µM; actives 0.83% (n = 370,000); recombinant ADAM17, EDANS/DABCYL FRET peptide cleavage; P78536;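 active = inhibition above the mean of compounds lying between control limits plus 3 SD, set per campaign, cut at about 8.5% in these data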;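 note: 0% = DMSO-only wells as the low control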
Target sequence (P78536 215-824 limits assumed): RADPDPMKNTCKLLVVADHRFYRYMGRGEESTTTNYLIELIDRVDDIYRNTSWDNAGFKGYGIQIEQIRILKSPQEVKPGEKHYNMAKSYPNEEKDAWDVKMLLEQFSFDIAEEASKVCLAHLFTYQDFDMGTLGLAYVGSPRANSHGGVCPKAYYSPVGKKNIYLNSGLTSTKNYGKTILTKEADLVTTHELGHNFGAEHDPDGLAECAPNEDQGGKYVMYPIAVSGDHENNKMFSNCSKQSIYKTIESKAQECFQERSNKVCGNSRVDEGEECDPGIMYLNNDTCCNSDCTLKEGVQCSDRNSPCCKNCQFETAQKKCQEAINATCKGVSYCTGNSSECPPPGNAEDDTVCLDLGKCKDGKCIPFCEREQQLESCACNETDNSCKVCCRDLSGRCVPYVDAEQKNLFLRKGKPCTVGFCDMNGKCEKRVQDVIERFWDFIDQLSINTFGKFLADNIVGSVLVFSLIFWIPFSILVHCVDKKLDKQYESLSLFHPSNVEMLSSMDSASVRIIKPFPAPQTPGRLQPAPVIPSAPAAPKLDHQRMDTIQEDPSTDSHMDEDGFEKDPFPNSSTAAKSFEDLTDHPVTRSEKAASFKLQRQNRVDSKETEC
ADAM10 inh: inhibitors of human ADAM10; recombinant ADAM10, EDANS/DABCYL FRET peptide cleavage, 3 h; inhibition, % at 7 µM; actives 0.62% (n = 370,000); O14672;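 active = inhibition above a per-campaign cutoff equal to the mean of compounds falling between control-based bounds plus 3 SD, cut at about 20% in these data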;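 note: 0% = DMSO wells while the 100% control is not disclosed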
NPR2 activator: GC-B (human) receptor activation | actives 0.11% (n = 370,000) | activation, % at 10 µM | HEK293-GC-B cells, CNP EC30, cGMP TR-FRET; 0% at EC30 CNP, 100% saturating CNP;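 active = activation at 10 µM reaching about 35% in either raw or pattern-adjusted values, limit read from the data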
FAS-TE inh: blocks the thioesterase domain of human fatty acid synthase; P49327; recombinant FAS-TE, OMFH fluorogenic substrate, fluorescence endpoint; inhibition, % at 15 µM; actives 0.67% (n = 360,000); AID 602261;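 active = compounds whose normalised, plate-corrected inhibition of enzyme fluorescence in the single-dose primary screen is 50% or more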;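 note: 0% = DMSO with enzyme and 100% = substrate without enzyme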
GC-A act: GC-A (human) enzyme activation. P16066. HEK293 GC-A cells, cGMP TR-FRET, EC30 ANP; 0% at EC30 ANP, 100% saturating ANP. activation, % at 10 µM. actives 0.14% (n = 370,000); in the data active = activation above about 40%
ADAM10 confirm: human ADAM10 inhibition, confirmation; shares compounds with ADAM10 inh; ADAM10 QFRET peptide cleavage, EDANS fluorescence; inhibition, % at 6.95 µM; actives 1% (n = 2,100); AID 743208;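 active = inhibition above about 20% chosen separately for each screening run, limit read from the data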;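 note: 0% = DMSO wells and 100% = marimastat wells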
ADAM17 ctr: ADAM17 inhibition, counter-screen for ADAM10 exosite hits; shares compounds with ADAM10 inh; ADAM17 QFRET peptide cleavage, EDANS fluorescence; inhibition, % at 6.95 µM; actives 0.5% (n = 2,100);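 active = mean triplicate inhibition above the solvent-only control wells' mean plus 3 SD, cut at about 12% in these data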;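 note: 0% = DMSO wells and 100% = marimastat wells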
An asterisk follows results filed as active.

COc1cc(NC(=O)C(OC(=O)CNC(=O)c2ccccc2)c2ccccc2)cc(C(F)(F)F)c1 (centres undefined) was read as ADAM17 inh 14.9*, ADAM10 inh 28.6*, NPR2 activator -3.3, GC-A act -0.6, ADAM10 confirm 1.2 and ADAM17 ctr 1.7.
`Cc1ccccc1NC(=S)N=Nc1c(O)n(C)c2ccc(S(=O)(=O)N3CCOCC3)cc12` gave ADAM17 inh 6.2, ADAM10 inh 7.9, NPR2 activator -0.2, FAS-TE inh 20.7 and GC-A act -1.4.
Screening COc1ccc(/C=N/NC(=O)CN(C)S(=O)(=O)c2ccc(NC(C)=O)cc2)cc1 returned ADAM17 inh -1.7, ADAM10 inh 3.4, NPR2 activator -5.0, FAS-TE inh -4.2 and GC-A act -1.1.
O=[N+]([O-])c1cc([N+](=O)[O-])c2c(=Nc3ccccc3)n(-c3ccccc3)n(O)c2c1 was read as ADAM17 inh 4.5, ADAM10 inh 25.0*, NPR2 activator -9.5, FAS-TE inh -15.2, GC-A act -4.1, ADAM10 confirm 0.0 and ADAM17 ctr 0.7.
Screening O=C(NNc1ccccc1)C(=O)NNS(=O)(=O)c1ccc(CCCl)cc1 returned ADAM17 inh 10.6*, ADAM10 inh 35.0*, NPR2 activator 4.8, FAS-TE inh -5.2, GC-A act 2.1, ADAM10 confirm 13.3 and ADAM17 ctr 0.9.
`CC(=O)C1=CCC(c2ccc(C)cc2)N(S(=O)(=O)c2ccc(C)cc2)C1` (centres undefined) gave ADAM17 inh -5.8, ADAM10 inh -2.8, NPR2 activator 1.3, FAS-TE inh 11.4 and GC-A act -6.0.
For CCOC(=O)c1cccc(NS(=O)(=O)c2cnc[nH]2)c1 the results were ADAM17 inh -0.1, ADAM10 inh -9.2, NPR2 activator -0.1, FAS-TE inh -11.6 and GC-A act 2.0.
`COCCCNC(=O)c1cc(Nc2ccc(OC)cc2OC)nc2ccccc12` gave ADAM17 inh 4.0, ADAM10 inh -4.1, NPR2 activator -2.8, FAS-TE inh -6.6 and GC-A act 4.8.
For CCC(=O)OCC(=O)[C@@]1(OC(=O)CC)[C@@H](C)C[C@H]2[C@@H]3CCC4=CC(=O)C=C[C@]4(C)[C@@]3(Cl)[C@@H](O)C[C@@]21C the results were ADAM17 inh 6.4, ADAM10 inh 21.0*, NPR2 activator -0.4, FAS-TE inh 19.9, GC-A act -7.3, ADAM10 confirm 1.3 and ADAM17 ctr 0.3.
Screening COc1cccc(NC(=O)[C@H](C)NC(=O)N2CCn3c2nc2ccccc23)c1 returned ADAM17 inh -4.5, ADAM10 inh 2.1, NPR2 activator -10.1, FAS-TE inh 3.0 and GC-A act -2.0.
For O=C(NC1CCCCN(Cc2cccc(Cl)c2)C1=O)c1cccs1 (centres undefined) the results were ADAM17 inh 7.1, ADAM10 inh 9.5, NPR2 activator -6.0 and GC-A act -0.7.
For O=C(NCCc1ccccc1)c1oc2ccccc2c1COc1ccccc1 the results were ADAM17 inh 7.2, ADAM10 inh 19.9*, NPR2 activator -5.5, FAS-TE inh 43.8, GC-A act 0.7, ADAM10 confirm 6.3 and ADAM17 ctr 2.6.
CCCCn1c(SCc2nc(N)nc(Nc3ccccc3C)n2)nc2ccccc2c1=O was read as ADAM17 inh 3.8, ADAM10 inh 21.2*, NPR2 activator -10.6, FAS-TE inh 15.1, GC-A act -12.0, ADAM10 confirm 15.0 and ADAM17 ctr 4.5.
Screening C[C@]12C(=O)N(c3ccc(Br)cc3)C(=O)N1[C@@H]1c3ccccc3OC[C@@H]1[C@H]2c1ccccc1 returned ADAM17 inh 8.2, ADAM10 inh 22.7*, NPR2 activator 4.4, FAS-TE inh 47.3, GC-A act 0.2, ADAM10 confirm 6.6 and ADAM17 ctr 1.1.
CCc1cc(-c2nnn(CCC3COCCO3)c2CC)cc(CC)c1-c1cn(Cc2ccc3ccccc3c2)nn1 (centres undefined) was read as ADAM17 inh 3.5, ADAM10 inh 9.1, NPR2 activator 7.5, FAS-TE inh 13.8 and GC-A act -2.1.
`O[C@H](COc1ccc(Cl)cc1)CN1CCC(C(O)(c2ccccc2)c2ccccc2)CC1` gave ADAM17 inh 2.4, ADAM10 inh 6.9, NPR2 activator -4.0 and GC-A act -12.4.
`COc1ccc(NC(=O)Cn2nnc(-c3ccccc3N)n2)cc1OC` gave ADAM17 inh -0.9, ADAM10 inh 0.8, NPR2 activator -4.8, FAS-TE inh -6.1 and GC-A act 0.9.
`CC(C)(C)c1cc(CP(=O)(c2ccccc2)c2ccccc2)cc(C(C)(C)C)c1O` gave ADAM17 inh 5.2, ADAM10 inh 24.5*, NPR2 activator -0.3, FAS-TE inh 21.5, GC-A act -7.2, ADAM10 confirm 2.1 and ADAM17 ctr 1.1.
CC1(C)CC(=O)c2c(oc3cc(O)c(O)cc23)C1 was read as ADAM17 inh 2.2, ADAM10 inh 20.7*, NPR2 activator -3.8, FAS-TE inh -11.6, GC-A act 3.4, ADAM10 confirm 4.0 and ADAM17 ctr 1.9.
`Cc1occc1C(=O)NNC(=O)C(c1ccccc1)c1ccccc1` gave ADAM17 inh 5.4, ADAM10 inh 28.0*, NPR2 activator -3.7, FAS-TE inh -3.3, GC-A act -4.3, ADAM10 confirm -1.2 and ADAM17 ctr 0.1.
`O=S(=O)(c1ccc(C(F)(F)F)cc1)N1CCCc2nc(-c3ccc(F)cc3)ccc21` gave ADAM17 inh -4.4, ADAM10 inh -10.5, NPR2 activator -1.9 and GC-A act -0.9.
CC(C)C(=O)N(c1ccc2oc(=O)sc2c1)S(=O)(=O)c1cccs1 was read as ADAM17 inh 2.7, ADAM10 inh 22.4*, NPR2 activator -7.4, FAS-TE inh 9.6, GC-A act 0.8, ADAM10 confirm 5.0 and ADAM17 ctr 0.2.
CN1CC(=O)N2[C@H]3c4ccccc4OC[C@@H]3[C@H](c3ccccc3)[C@]2(C)C1=O was read as ADAM17 inh -1.1, ADAM10 inh 6.3, NPR2 activator -6.1, FAS-TE inh -4.1 and GC-A act -2.5.
For C[C@H](NC(=O)c1nc[nH]c1C(=O)NC1CCN(C(=O)OC(C)(C)C)CC1)C(=O)OC(C)(C)C the results were ADAM17 inh -1.2, ADAM10 inh -1.3, NPR2 activator 5.8, FAS-TE inh -14.0 and GC-A act 1.7.

Screening results deposited in PubChem by several laboratories.
